Laboratory results taken from ChEMBL document CHEMBL3988442, “University of Dundee, Small-Polar-MMV Screening Library” (2021).
Where “and” joins values, the source holds several entries; their conditions need not be identical. Equal entries are not always repeated. For some assays here: Measured potencies and affinities stand elsewhere.

How the values were obtained:
Set-up in all cases: scale not given: direction of the effect not stated beside the values
[1] = target: Protein translocase subunit SecA (Escherichia coli (strain K12)) (UniProt P10408); assay: Assay to Identify E. coli SecA ATPase Inhibitors; assay type: functional; settings: 30 µM
[2] = target: T1, Ubiquitin-activating enzyme e1, putative (Leishmania donovani (strain BPK282A1)) (UniProt E9BSI1); assay: Leishmania donovani Ubiquitin Activating Enzyme (LdE1); assay type: functional; settings: 30 µM
T1 sequence (whole entry): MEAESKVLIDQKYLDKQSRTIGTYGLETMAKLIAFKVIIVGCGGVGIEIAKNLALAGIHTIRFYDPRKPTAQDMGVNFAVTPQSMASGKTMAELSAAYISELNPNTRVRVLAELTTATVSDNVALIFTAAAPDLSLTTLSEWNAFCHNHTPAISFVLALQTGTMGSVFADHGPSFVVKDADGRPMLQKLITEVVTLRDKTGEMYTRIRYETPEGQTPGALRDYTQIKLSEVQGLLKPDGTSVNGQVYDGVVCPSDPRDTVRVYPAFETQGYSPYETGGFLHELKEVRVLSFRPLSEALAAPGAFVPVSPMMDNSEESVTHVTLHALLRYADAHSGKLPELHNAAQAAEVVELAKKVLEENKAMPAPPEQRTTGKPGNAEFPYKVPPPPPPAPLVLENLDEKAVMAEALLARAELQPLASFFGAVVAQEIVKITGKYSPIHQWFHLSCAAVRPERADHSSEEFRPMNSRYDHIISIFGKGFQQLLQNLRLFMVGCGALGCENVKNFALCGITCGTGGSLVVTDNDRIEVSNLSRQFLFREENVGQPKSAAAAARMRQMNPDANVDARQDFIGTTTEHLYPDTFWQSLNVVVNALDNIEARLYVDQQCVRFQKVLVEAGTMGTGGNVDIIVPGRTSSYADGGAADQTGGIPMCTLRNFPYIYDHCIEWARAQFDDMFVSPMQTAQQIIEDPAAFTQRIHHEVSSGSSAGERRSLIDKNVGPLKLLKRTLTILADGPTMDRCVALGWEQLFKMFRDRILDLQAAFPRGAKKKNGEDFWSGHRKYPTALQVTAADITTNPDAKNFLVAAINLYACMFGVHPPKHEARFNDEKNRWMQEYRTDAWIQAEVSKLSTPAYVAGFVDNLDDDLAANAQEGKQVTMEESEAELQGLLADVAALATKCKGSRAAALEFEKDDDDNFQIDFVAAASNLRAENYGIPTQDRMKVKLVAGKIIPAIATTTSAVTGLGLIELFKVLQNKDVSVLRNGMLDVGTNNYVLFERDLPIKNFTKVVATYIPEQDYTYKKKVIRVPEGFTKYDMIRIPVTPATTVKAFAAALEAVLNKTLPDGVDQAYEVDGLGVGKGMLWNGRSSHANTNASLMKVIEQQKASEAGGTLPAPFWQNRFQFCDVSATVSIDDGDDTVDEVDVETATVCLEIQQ

[3] = target: Sialic acid-binding Ig-like lectin 9 (Homo sapiens) (UniProt Q9Y336); assay: Hs-Siglec9 ALPHAscreen SOP 20170721; settings: 10 µM
Trypanosoma cruzi = assay: Trypanosoma cruzi phosphomannomutase and mannose-1-phosphate guanylyltransferase assay; assay type: functional; settings: 10 µM
[4] = target: T2, Arginase-2, mitochondrial (Homo sapiens) (UniProt P78540); assay: in vitro enzyme assay to detect the production of urea directly proportional to the activity of Arginase II; assay type: functional; also: in the data most compounds retested in dose-response had high values
T2 sequence (whole entry): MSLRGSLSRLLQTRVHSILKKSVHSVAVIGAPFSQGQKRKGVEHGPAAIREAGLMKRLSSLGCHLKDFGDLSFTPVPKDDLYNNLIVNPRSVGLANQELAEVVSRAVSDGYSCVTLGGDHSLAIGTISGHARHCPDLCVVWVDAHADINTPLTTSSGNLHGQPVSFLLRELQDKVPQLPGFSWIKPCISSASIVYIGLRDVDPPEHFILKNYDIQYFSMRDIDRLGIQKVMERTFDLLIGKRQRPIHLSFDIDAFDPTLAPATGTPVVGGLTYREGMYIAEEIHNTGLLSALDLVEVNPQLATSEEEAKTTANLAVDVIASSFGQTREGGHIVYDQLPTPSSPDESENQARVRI

[5] = target: T3, Proteasome subunit beta (Trypanosoma cruzi) (UniProt O96673); assay: Trypanosoma cruzi proteasome chymotrypsin-like activity (TcProtChymo) assay.; also: in the data most compounds retested in dose-response had high values; assay type: functional; settings: 9.37 µM
T3 sequence (whole entry): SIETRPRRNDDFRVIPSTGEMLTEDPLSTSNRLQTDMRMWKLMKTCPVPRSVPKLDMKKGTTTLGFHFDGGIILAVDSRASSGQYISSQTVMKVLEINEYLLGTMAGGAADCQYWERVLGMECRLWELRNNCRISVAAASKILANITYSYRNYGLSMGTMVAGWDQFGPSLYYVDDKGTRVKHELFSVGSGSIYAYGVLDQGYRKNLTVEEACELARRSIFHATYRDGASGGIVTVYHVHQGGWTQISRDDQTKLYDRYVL

N/A = assay: Trypanosoma cruzi proteasome luciferase counter-screen; assay type: functional; settings: 9.37 µM
Homo sapiens = organism: Homo sapiens; assay: To identify inhibition of the IFN signalling (Jak-Stat) pathway via expression of an eGFP reporter gene under the control of an IFN-stimulated response element (ISRE) containing MxA promoter.; assay type: functional; settings: 30 µM
[6] = target: T4, Tyrosyl-tRNA synthetase, putative (Trypanosoma cruzi (strain CL Brener)) (UniProt Q4DSP6); assay: Trypanosoma cruzi tyrosyl tRNA synthetase (TcYRS) _High Tyrosine SOP; assay type: functional; settings: 30 µM; also: in the data most compounds retested in dose-response had high values
T4 sequence (whole entry): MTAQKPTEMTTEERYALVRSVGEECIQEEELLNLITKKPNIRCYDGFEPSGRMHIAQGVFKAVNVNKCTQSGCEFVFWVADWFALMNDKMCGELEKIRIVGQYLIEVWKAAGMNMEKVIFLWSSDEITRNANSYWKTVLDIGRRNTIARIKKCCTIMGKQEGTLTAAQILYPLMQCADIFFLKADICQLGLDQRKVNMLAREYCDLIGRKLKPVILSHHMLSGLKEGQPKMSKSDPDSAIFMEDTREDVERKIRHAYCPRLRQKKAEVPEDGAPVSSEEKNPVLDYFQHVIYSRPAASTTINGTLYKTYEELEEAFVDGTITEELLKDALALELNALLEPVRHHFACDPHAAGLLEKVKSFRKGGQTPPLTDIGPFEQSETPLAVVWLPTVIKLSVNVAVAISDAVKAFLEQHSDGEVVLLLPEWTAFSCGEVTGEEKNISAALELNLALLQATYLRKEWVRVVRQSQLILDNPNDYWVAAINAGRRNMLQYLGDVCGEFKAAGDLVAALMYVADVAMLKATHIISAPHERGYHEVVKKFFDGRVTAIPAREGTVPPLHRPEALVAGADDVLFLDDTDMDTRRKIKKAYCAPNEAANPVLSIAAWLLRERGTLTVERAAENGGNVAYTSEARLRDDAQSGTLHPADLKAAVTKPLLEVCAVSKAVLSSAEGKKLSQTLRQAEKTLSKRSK

[7] = target: T4, Tyrosyl-tRNA synthetase, putative (Trypanosoma cruzi (strain CL Brener)); assay: Trypanosoma cruzi tyrosyl tRNA synthetase (TcYRS) SOP; assay type: functional; settings: 30 µM
[8] = target: Chromo domain-containing protein 1 (Saccharomyces cerevisiae (strain ATCC 204508 / S288c) (Baker's yeast)) (UniProt P32657); assay: ScCHD-1 Enzyme Inhibition Assay; assay type: functional; settings: 30 µM; also: in the data most compounds retested in dose-response had high values
[9] = target: AMP-activated protein kinase, AMPK (Homo sapiens) (UniProt P54646+O43741+P54619+Q9UGJ0+Q9Y478+Q13131+Q9UGI9); assay: AMP-dependent Kinase enzyme assay. An in vitro enzyme assay that detects ADP turnover that is directly proportional to AMPK activity. This uses naive AMPK that is activated during the assay with MK-8722; assay type: functional; settings: 30 µM

Sialic acid-binding Ig-like lectin 9 (Homo sapiens), sequence (Q9Y336 whole entry): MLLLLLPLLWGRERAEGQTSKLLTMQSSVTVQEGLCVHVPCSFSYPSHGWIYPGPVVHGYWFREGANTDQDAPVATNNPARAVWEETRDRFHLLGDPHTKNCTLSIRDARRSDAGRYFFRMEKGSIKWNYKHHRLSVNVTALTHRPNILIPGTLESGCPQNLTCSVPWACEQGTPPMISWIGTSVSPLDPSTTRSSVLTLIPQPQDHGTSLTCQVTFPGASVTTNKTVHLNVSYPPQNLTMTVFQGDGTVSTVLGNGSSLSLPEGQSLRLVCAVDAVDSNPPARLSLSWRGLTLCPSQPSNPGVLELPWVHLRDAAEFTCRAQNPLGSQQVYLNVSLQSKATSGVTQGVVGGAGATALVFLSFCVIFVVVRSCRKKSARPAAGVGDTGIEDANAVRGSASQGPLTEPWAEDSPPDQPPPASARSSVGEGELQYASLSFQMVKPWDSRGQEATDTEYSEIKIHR
Protein translocase subunit SecA (Escherichia coli (strain K12)), sequence (P10408 whole entry): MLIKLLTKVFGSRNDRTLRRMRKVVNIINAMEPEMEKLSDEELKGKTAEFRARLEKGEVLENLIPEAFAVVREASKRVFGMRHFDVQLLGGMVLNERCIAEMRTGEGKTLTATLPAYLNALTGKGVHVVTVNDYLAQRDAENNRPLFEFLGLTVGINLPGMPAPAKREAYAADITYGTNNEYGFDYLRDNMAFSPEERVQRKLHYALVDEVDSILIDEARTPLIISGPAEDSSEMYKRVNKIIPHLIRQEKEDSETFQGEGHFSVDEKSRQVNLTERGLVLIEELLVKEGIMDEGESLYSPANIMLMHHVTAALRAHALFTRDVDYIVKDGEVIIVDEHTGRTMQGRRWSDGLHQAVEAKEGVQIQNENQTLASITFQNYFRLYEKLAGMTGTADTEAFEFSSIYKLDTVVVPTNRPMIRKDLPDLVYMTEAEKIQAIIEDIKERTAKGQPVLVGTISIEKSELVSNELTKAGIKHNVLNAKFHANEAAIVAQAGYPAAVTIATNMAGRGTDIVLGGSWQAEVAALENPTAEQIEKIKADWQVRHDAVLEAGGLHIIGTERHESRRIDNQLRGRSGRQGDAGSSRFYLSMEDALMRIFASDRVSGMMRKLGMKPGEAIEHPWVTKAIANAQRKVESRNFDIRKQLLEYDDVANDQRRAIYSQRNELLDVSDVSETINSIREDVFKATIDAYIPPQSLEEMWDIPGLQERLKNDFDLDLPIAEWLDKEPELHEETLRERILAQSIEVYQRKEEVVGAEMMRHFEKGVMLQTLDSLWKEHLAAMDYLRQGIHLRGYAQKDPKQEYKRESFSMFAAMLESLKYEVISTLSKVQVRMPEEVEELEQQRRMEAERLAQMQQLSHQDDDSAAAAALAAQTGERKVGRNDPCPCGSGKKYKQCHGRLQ
Chromo domain-containing protein 1 (Saccharomyces cerevisiae (strain ATCC 204508 / S288c) (Baker's yeast)), sequence (P32657 whole entry, the tested form may be a part): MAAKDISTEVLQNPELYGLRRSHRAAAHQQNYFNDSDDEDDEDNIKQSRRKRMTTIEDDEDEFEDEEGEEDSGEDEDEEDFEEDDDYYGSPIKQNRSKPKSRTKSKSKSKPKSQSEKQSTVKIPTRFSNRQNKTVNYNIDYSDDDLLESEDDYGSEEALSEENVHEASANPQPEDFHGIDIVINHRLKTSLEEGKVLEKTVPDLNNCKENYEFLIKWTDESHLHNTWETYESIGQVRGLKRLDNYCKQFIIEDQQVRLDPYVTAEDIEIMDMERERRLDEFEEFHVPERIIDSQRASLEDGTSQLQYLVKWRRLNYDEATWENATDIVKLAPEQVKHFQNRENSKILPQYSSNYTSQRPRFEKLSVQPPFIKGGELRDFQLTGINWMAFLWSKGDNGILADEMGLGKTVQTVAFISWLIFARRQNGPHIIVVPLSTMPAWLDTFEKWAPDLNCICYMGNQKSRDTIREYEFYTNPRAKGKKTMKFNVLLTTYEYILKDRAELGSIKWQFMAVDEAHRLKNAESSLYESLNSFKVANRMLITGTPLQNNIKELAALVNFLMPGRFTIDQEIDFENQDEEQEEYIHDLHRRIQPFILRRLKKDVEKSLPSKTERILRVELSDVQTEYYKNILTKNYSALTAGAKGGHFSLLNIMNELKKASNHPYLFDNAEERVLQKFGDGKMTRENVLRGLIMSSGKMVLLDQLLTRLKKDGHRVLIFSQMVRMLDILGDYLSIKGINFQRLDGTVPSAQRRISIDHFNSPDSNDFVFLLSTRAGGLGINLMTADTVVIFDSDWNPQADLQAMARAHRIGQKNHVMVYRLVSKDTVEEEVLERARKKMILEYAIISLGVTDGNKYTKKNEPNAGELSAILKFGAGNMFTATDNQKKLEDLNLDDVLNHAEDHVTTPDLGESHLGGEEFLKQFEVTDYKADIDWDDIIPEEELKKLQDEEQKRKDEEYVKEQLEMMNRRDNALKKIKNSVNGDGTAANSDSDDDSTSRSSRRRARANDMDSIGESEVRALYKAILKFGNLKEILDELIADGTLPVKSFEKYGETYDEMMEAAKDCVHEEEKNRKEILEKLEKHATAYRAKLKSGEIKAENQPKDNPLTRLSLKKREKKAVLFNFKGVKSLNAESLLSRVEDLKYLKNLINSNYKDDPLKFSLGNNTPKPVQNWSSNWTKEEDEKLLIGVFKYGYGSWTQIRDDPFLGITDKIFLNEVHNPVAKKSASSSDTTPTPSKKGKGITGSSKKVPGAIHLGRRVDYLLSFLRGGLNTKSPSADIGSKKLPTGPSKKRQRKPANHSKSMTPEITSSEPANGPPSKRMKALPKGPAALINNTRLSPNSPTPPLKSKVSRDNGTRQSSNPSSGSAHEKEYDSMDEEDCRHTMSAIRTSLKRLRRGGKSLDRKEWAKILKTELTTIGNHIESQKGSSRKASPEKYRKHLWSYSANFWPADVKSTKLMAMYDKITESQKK

Row | Structure (SMILES) | Percent Effect [1] [%] | Percent Effect [2] [%] | Percent Effect [3] [%] | Percent Effect (Trypanosoma cruzi) [%] | Percent Effect ([4]; 33.3 µM) [%] | Percent Effect [5] | Percent Effect (N/A) | Percent Effect (Homo sapiens) [%] | Percent Effect [6] [%] | Percent Effect [7] [%] | Percent Effect [8] [%] | Percent Effect [9] [%] | Percent Effect ([4]; 30 µM) [%]
1 | CN(C)c1cc(CNC(=O)Nc2ccc(F)cc2)ccn1 | 2.4 | 17.9 | -9.83 | 3.29 | 0.41 | 47.8% and 47.4% and 50.2% | 25.9% and 25.6% | 6.94 | 7.18 | 25.3 | -3.18 | – | –
2 | Cc1nc(C)c(C(=O)OCCNc2ncccc2C#N)s1 | -3.81 | 10.4 | 12.8 | -7.09 | 1.02 | 71.6% and 65.6% and 62.3% | 28.5% and 30.6% | 32.9 | 2.94 | 9.41 | 0.0387 | – | –
3 | O=S(=O)(NCC1(O)CCOc2ccccc21)c1ccc(Br)s1 (stereo not given) | -7.03 | 2.74 | -1.37 | -3.72 | -1.82 | 4.97% | – | 21.1 | – | – | -2.54 | 6.4 | –
4 | Fc1ccc(CN2CCCC2c2cncc(-n3ccnc3)n2)cc1 (stereo not given) | -2.01 | 9.33 | -0.339 | -0.986 | 0.885 | -1.97% | – | 3.29 | 4.23 | 12.5 | -24.9 | – | –
5 | c1ccc(-c2ccc(C3CNCCO3)nc2)cc1 (stereo not given) | -1.91 | 14.7 | -4.38 | -2.37 | -3.1 | 41% and 49.8% and 42.6% | 18% and 21% | -23.6 | 3.17 | 7.5 | -25.7 | – | –
6 | Cc1nc(C)n(CC2CCCN2Cc2nc(N)c3ccccc3n2)n1 (stereo not given) | -1.49 | 21.3 | -3.38 | 3.81 | -3.1 | 16.4% and 18.4% and 30.6% | 8.36% and 7.38% | 8.71 | 6.84 | 15.4 | -17.8 | – | –
7 | CS(=O)(=O)N1CCN(C(=O)Cn2ccc3c(Cl)cccc32)CC1 | -4.17 | -2.7 | -2.63 | -7.08 | -3.15 | 18.1% | – | 4.83 | 2.66 | 2.44 | -0.985 | – | 5.95
8 | CCCc1cc(C(=O)N2CCOC(c3nc(-c4cccs4)no3)C2)no1 (stereo not given) | -3.79 | 9.33 | 6.29 | 3.55 | 2.21 | 7.55% | – | 17 | -12.7 | 2.5 | -19.9 | – | –
9 | CCNC(=O)c1ccnc(NCC2COc3cc(OC)ccc3C2)c1 (stereo not given) | -6.93 | 5.41 | 2.93 | -3.78 | -1.05 | 23.6% | – | 24.8 | 2.66 | 7.32 | -4.55 | – | 0.54
10 | c1cnn(CC2CCCCN2Cc2cn3ccsc3n2)c1 (stereo not given) | -2.05 | 10.3 | 13.3 | 9.67 | 0 | 9.98% | – | 15.8 | 10.1 | 18.1 | -1.18 | – | –
11 | Cc1noc(C2CCN(C(=O)CN(C)c3ccc(Cl)cn3)CC2)n1 | -1.77 | 12.8 | -5.03 | 4.6 | 6.56 | 8.11% | – | 3.6 | 8.13 | 20.5 | -1.95 | – | –
12 | COc1cccc(C(=O)NCCCN2CCc3ccccc3C2)c1OC | -0.301 | -5.33 | 7.23 | -2.81 | 1.77 | -5.34% | – | 10.1 | 2.63 | 0 | -4.32 | – | –
13 | O=C(Cc1cccs1)N1CC[C@H]2[C@@H]1CCC(=O)N2c1cccnc1 | -2.81 | 29.9 | -3.71 | -1.31 | 1.37 | 16.1% | – | -2.71 | 3.87 | 7.5 | -11 | – | –
14 | Cc1ccc(C(O)CNCCn2cccn2)cc1C (stereo not given) | -4.43 | 2.67 | 5.78 | 0.803 | 1.33 | 2.97% | – | 4.85 | 3.68 | 7.69 | -8.09 | – | –
15 | Cn1cc(-c2nc(CN3CCc4c(ncn4C4CC4)C3)cs2)cn1 | 0.667 | -2.6 | 12.4 | 3.54 | -0.615 | 3.33% | – | 8.83 | 0.98 | 4.71 | -7.98 | – | –
16 | Cc1ccccc1N1CC2(CCN(S(=O)(=O)c3cccs3)C2)CC1=O (stereo not given) | -1.18 | 24.7 | -0.756 | 0 | -15.5 | 8.67% | – | 10.2 | 5.8 | 2.5 | -9.98 | – | –
17 | CC(=O)N(Cc1ncc(C)o1)C1CCN(CCCc2cnn(C)c2)C1 (stereo not given) | -1.84 | 18.7 | -5.35 | 1.41 | -3.99 | 26.2% | – | 2.97 | 4.74 | 12.8 | -12.6 | – | –
18 | c1ncn(CC2CCCN2Cc2cn3ccsc3n2)n1 (stereo not given) | -3.52 | 5.13 | -17.1 | 7.61 | -1.23 | -4.86% | – | -3.77 | 2.39 | 6.02 | 1.9 | – | –
19 | CCc1nc(CN2CCCN(C(=O)CCSC)CC2)cs1 | -1.79 | 12.8 | -12.3 | -7.98 | 6.15 | 9.81% | – | 22.8 | 0.478 | 18.1 | -4.21 | – | –
20 | CC(=O)N1CCC2(CCN(C(=O)c3ccc(Cl)c(C(F)(F)F)c3)CC2)C1 | -7.31 | 6.49 | 5.74 | 0.292 | -0.405 | 7.5% | – | -12.1 | 6.84 | 7.69 | 3.63 | – | –
21 | Cc1cccnc1C(=O)N1CCCC(c2[nH]ncc2S(C)(=O)=O)C1 (stereo not given) | -0.892 | 4 | 0.0565 | -4.54 | 3.1 | 0.985% | – | 20 | 5.29 | 7.5 | -20.1 | – | –
